PubChem BioAssay
The source made the active and inactive calls. The rule behind the calls is not given here.

assay: inhibition of 3D7 malaria parasite growth – strain 3D7 (AID 2306);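 note: 0% = DMSO wells and 100% = chloroquine plus artemisinin control wells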; settings: P. falciparum 3D7 erythrocytic growth, LDH absorbance, 72 h; at 2 µM; active compounds read high

Growth inhibition, active:
O=C(Nc1nc2cc(S(=O)(=O)NCCc3ccc(F)cc3)ccc2n1CCCn1ccnc1)c1ccc(Cl)cc1 100%, Cc1[nH]c(C)c(C(F)(F)F)c(=O)c1-c1ccc(Oc2ccc(OC(F)(F)F)cc2)cc1 97%, COc1ccc(CNCc2cccc(-c3cccc(-c4nc5c(C)cccc5[nH]4)c3)c2)cc1 102%, CC(C)(C)c1ccc(C(=O)NC2CCC(CCN3CCc4ccc(S(C)(=O)=O)cc4CC3)CC2)cc1C(F)(F)F (centres undefined) 88%, CCCCCCc1cc(Oc2c(I)cc(C[C@H](N)C(=O)O)cc2I)ccc1O 97%, CN(C)Cc1cccc(-c2ccc3ccnc(N)c3c2)c1 99%, CN1CCN(CCc2ccc3nc(-c4csc(Cc5cc(Cl)ccc5OCc5ccccc5)n4)[nH]c3c2)CC1 101%, COc1ccc(C=NNc2ccnc3cc(F)c(C)cc23)c2ccccc12 101%, Cc1nc(N)nc(N)c1OCc1cccc2c1ccc1ccccc12 95%, Cc1nc(Nc2ccc(F)cc2)nc(N2CCc3cc(O)ccc3C2C)c1C (centres undefined) 99%, CNc1ccc(CNCc2ccc(-c3ccc(-c4nc5ccc(C(F)(F)F)cc5[nH]4)s3)cc2)cc1 102%, NCc1ccc(CNCc2cccc(-c3ccc(-c4nc5ccccc5[nH]4)cc3)c2)cc1 100%, CCN(CC)Cc1ccc2c(=O)cc(CCc3cccc(F)c3F)n(CC(=O)N(Cc3ccc(-c4ccc(C(F)(F)F)cc4)cc3)C(C)C)c2c1 102%, O=C(/C=C/c1ccc(Cl)c(Cl)c1)NCCCCCCN1CCN(C(=O)Nc2ccc(C(F)(F)F)cc2)CC1 100%
